High-throughput results as filed in PubChem BioAssay.
Sampled rows, rich in hits. Any-hit rate of the full collection: about 1.2%.
PKM2 activator: qHTS Assay for Activators of Human Muscle isoform 2 Pyruvate Kinase. Pyruvate kinase PKM (Homo sapiens), P14618. Potency, µM (doses to about 57.5 µM), inactives show top-dose activation, most hits filed as activators. AID 1631, 2009. actives 0.34% (n = 260,000). purified PKM2, Kinase-Glo ATP luminescence, activation; response scale: 0% is enzyme alone, no compound; also: potency is read from the fitted curve at half-maximal effect; nearly all actives have a fitted effect of over 55% in size
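Purified hPK-M2 (>95%) run at intermediate activity with 0.1 mM ADP and 0.5 mM PEP in 50 mM imidazole pH 7.2, KCl, MgCl2; 1 h room temperature. ATP formed read by Kinase-Glo luminescence; normalized to uninhibited and no-enzyme controls.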
GALK inhibitor: qHTS Assay for Inhibitors of Human Galactokinase (GALK); Purified GALK, Kinase-Glo residual ATP luminescence; AID 1868, 2009; actives 0.007% (n = 270,000); Potency, µM (titrated, usually from 57.5 µM), inactives show at the highest dose activity change, negative = inhibition, hits mostly inhibitors; also: potency is read from the fitted curve at half-maximal effect
Target sequence (P51570 whole entry, looked up): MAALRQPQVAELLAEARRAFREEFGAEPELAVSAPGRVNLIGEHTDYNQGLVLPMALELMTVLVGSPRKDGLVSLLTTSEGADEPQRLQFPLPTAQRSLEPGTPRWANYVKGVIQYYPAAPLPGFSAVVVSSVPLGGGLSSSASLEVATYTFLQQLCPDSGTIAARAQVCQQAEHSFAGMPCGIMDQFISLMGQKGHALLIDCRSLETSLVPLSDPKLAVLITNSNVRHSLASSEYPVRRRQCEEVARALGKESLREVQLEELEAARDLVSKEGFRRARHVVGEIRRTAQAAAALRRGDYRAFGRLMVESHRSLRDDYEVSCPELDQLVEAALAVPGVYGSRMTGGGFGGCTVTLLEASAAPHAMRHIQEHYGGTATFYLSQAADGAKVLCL
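Human GALK (5 nM) with 35 uM ATP and 100 uM galactose in 20 mM HEPES pH 8.0, 5 mM MgCl2, 60 mM NaCl, 1 mM DTT, 0.01% BSA. After 1 h at room temperature, leftover ATP was read by Kinase-Glo Plus luminescence.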
TrxR1 substrate: qHTS Assay for Substrates of Mammalian Selenoprotein Thioredoxin Reductase 1 (TrxR1): qHTS; actives 0.01% (n = 390,000); AID 588456, 2011; Potency, µM (top dose mostly 114 µM), without a hit: top-dose activity change, negative = substrate turnover; purified TrxR1 substrate turnover, NADPH consumption readout; Thioredoxin reductase 1, cytoplasmic (Rattus norvegicus), O89049; also: potency is read from the fitted curve at half-maximal effect; nearly all actives have a fitted effect of over 50% in size
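Rat TrxR1, dispensed at 90 nM, was prereduced with 400 uM NADPH (final) for 5 min at ~22 deg C, then incubated with compound 15 min before 400 uM selenite. A first-read NADPH fluorescence drop versus no-compound background flagged substrates.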
TrxR1 inh: qHTS Assay for Inhibitors of Mammalian Selenoprotein Thioredoxin Reductase 1 (TrxR1): qHTS; Thioredoxin reductase 1, cytoplasmic (Rattus norvegicus), O89049; recombinant rTrxR1, NADPH fluorescence consumption, selenite substrate; Potency, µM (titrated, usually from 114 µM), without a hit: at the top dose activity change, negative = inhibition, usual class: inhibitors; actives 1% (n = 390,000); also: potency is read from the fitted curve at half-maximal effect; nearly all actives have a fitted effect of over 65% in size
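Rat TrxR1 (90 nM in the dispensed reagent) was pre-reduced with 400 uM NADPH for 5 min at room temperature, then incubated with compound for 15 min. After 400 uM selenite was added, NADPH fluorescence (Ex 340/Em 450 nm) was followed for 8 min.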
PI4K2A inh: qHTS for small molecular inhibitors of PI4K2A. Phosphatidylinositol 4-kinase type 2-alpha (Homo sapiens), Q9BTU6. activity change, negative = inhibition, % at 76.9 µM. actives 0.13% (n = 420,000). AID 1346378, 2018. purified PI4K2A, ADP-Glo luminescence, 1 h; active compounds read low; in the data active = activity change below about -50%; inconclusive = mostly about -30% to -49%;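 also: -100% = wells without enzyme as full effect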
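In this quantitative HTS, ADP production by PI4K2A was quantified luminescently after 1 h at ambient temperature; 100 microM adenosine served as plate-quality control.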
* marks the source's active call; other numbers are inactive results; ? = inconclusive; nt = no result shown; [ ] = remark or other dose. Unless noted, calls follow the shape of the dose curve; as a rule, active = well fitted curve in the direction sought with a large enough effect; inconclusive = small, poorly fitted or top-dose-only effect, or another doubt; inactive = no such curve, though single readings can be large; an effect the other way counts as inactive or inconclusive. Unless noted, % is scaled to controls: 0 for no effect and ±100 for the full control effect.

SMILES	PKM2 activator	GALK inhibitor	TrxR1 substrate	TrxR1 inh	PI4K2A inh
Cc1ccc(Cl)cc1NC(=O)CCCn1c(=O)c2cccn2c2ccccc21	nt	nt	-3%	-13%	3
COc1ccc(CCNCC(O)COc2cccc(C)c2)cc1OC (stereo unspecified)	nt	nt	nt	nt	-9
CCOC(=O)c1oc2ccccc2c1NC(=O)CCl	4%	3%	-10%	22µM*	-1
C=CCc1cccc(CNc2nc3ccccc3n2CCC)c1O	28µM*	1%	-2%	4%[57.1 µM]	1
CCC(C(=O)NC(C)(C)C)n1c(C(c2ccccc2)c2ccccc2)nc2ccccc21 (stereo unspecified)	nt	nt	nt	nt	2
CNc1ncnc(Sc2nc(N)nc3nc[nH]c23)c1[N+](=O)[O-]	nt	nt	13%[57.1 µM]	1.3µM*	-5
Cc1ccc(-n2c(N)c(C(=O)NCc3ccco3)sc2=S)cc1	4%	-1%	-15%	-15%	1
Cc1ccc(-n2c(CCC(=O)O)ccc2-c2cccs2)cc1C	?	1%	15%	45µM*	4
CC(c1c[nH]c2ccccc12)c1c[nH]c2ccc(Br)cc12 (stereo unspecified)	nt	nt	nt	nt	1
Cc1ccc(NC(=O)Cn2c(=O)n(CCCCCC(=O)NCc3ccc(F)cc3)c(=O)c3sccc32)cc1C	nt	nt	3%	9%	3
COc1cccc(CC(=O)N2CCc3nc(-c4ccc(OC)cc4C)c4c(c3C2)CO[C@@H](c2ccccc2)C4)c1	-6%[11.5 µM]	nt	nt	nt	nt
O=C(c1cc(Br)ccc1O)N(Cc1ccco1)Cc1cccs1	nt	nt	13%	?	nt
CC1CCCCC1NC(=O)COC(=O)c1c2c(nc3ccccc13)/C(=C\c1ccco1)CC2 (stereo unspecified)	nt	nt	-2%	14µM*	-67*
Cc1ccc(Sc2ccc([N+](=O)[O-])cc2[N+](=O)[O-])nc1	3%	2%	-3%[57.1 µM]	-39%	13
CC(=O)OCC1=C(C(=O)O)N2C(=O)[C@@H](NC(=O)Cc3ccccc3)[C@H]2SC1	nt	nt	5%[57.1 µM]	?	-6
CN(C)S(=O)(=O)c1ccc(C(=O)/C=C/c2cccnc2)cc1	12%	13%	3%[57.1 µM]	8.9µM*	-3
O=C(NCC(c1ccco1)S(=O)(=O)c1cccs1)c1c(F)cccc1F (stereo unspecified)	nt	nt	8%[57.1 µM]	?	-1
COc1ccc(C(Nc2ccccn2)c2oc(CO)cc(=O)c2O)cc1 (stereo unspecified)	15%	1%	6%	8.9µM*	9
COc1ccccc1NC(=O)CCCCCN1C(=O)c2cccc([N+](=O)[O-])c2C1=O	-9%	3%	-14%	-4%	-1
CC(C)c1ccc(CNc2nc(-c3ccco3)nn2C(=O)c2ccc([N+](=O)[O-])cc2)cc1	nt	nt	10%	29%	-10
COc1ccccc1NC1=C(NC(C)=O)C(=O)c2ccccc2C1=O	-25%	8%	5%	4.5µM*	-15
CC(C)(C)c1ccc(-c2nnc(SCC(=O)Nc3ccc(Oc4ccccc4)cc3)n2Cc2ccco2)cc1	nt	nt	nt	nt	-7
Cc1cc(C)c2c(c1)NC(C(=O)O)C1CC=CC21 (stereo unspecified)	1%[11.5 µM]	7%	2%	4µM*	-29
O=C(OCc1nc2ccccc2s1)C1CCN(S(=O)(=O)c2cccs2)CC1	8.9µM*	0%	7%	17%	-6
CCS(=O)(=O)c1ncc(Cl)c(C(=O)Nc2ccc(C)cc2)n1	-1%[11.5 µM]	6%	8%	?	1
SMILES	PKM2 activator	GALK inhibitor	TrxR1 substrate	TrxR1 inh	PI4K2A inh
Cc1cccc(CS(=O)(=O)c2ncc(Cl)c(C(=O)Nc3nnc(C(C)C)s3)n2)c1	nt	3%	-2%	25µM*	-23
O=C(CC(C(=O)O)c1ccc(Cl)cc1)c1ccccc1 (stereo unspecified)	3%	1%	-1%	10%	4
O=C(O)C1Nc2c(C(F)(F)F)ccc(Cl)c2C2C=CCC12 (stereo unspecified)	nt	0%	3%[2.29 µM]	?	4
Cc1cc(C)n2c(=O)c3ccc(Cl)cc3nc2c1C#N	17%	1%	4%[57.1 µM]	24%[57.1 µM]	-9
COC1=CC(=O)c2nc(Cl)ccc2C1=O	nt	nt	nt	nt	-58*
O=C(Oc1ccc(NC2=C(Cl)C(=O)c3ccccc3C2=O)cc1)c1ccc([N+](=O)[O-])cc1	-3%	1%	-6%	-6%	3
O=C(CCNS(=O)(=O)c1cccc(Cl)c1)OCC(=O)N1CCN(C(=O)c2ccco2)CC1	nt	nt	11%	50µM*	6
CCOc1ccc(CCNC(=O)CSc2nnnn2-c2ccccc2)cc1OCC	nt	nt	-6%	6%	1
CN(C)c1ccc(/C=C2\C(=O)/C(=C/c3ccc(N(C)C)cc3)c3ccccc32)cc1	nt	nt	-8%	?	nt
CCCCc1nn2c(=O)cc(COC(=O)c3ccc(NC(=O)c4cccc(OC)c4)cc3)nc2s1	nt	nt	-7%[57.1 µM]	1%[57.1 µM]	2
COc1cc(NS(=O)(=O)c2ccc(NC(=S)NC(=O)/C=C/c3ccco3)cc2)ncn1	3%	6%	-17%	56µM*	-7
O=C(CCc1ccccc1)c1ccc2c(c1)OCCCO2	-13%	0%	2%	12%	-1
C=C(CC)C(=O)c1ccc(OCC(=O)O)c(Cl)c1Cl	0%	-9%	6%	40µM*	-13
CC(C)c1nn2c(=O)cc(COC(=O)c3ccccc3NC(=O)c3cccs3)nc2s1	nt	nt	5%[57.1 µM]	9%[57.1 µM]	9
O=C(COC(=O)c1c2c(nc3ccccc13)/C(=C\c1ccco1)CC2)NC1CCCC1	nt	nt	-13%	?	?
O=[N+]([O-])c1ccc(S(=O)(=O)Nc2nnc(C(F)(F)F)s2)cc1	-6%[11.5 µM]	-3%	-13%	6.3µM*	2
CCCCN(C)c1nc(-c2ccco2)c2c(c1C#N)CC(C)(C)OC2	24%	1%	-4%	3.5µM*	-7
COc1cc(NS(=O)(=O)c2ccc(C(=O)O)cc2)c2nc(C)ccc2c1	nt	nt	1%	15%[0.457 µM]	nt
CC(C)NC(=O)c1ccc2c3n(nc2c1)-c1ccccc1CO3	-15%	8%	15%	6%[57.1 µM]	-63*
O=C(CC(Nc1ccc(Cl)cc1)C(=O)O)c1ccccc1 (stereo unspecified)	17%	0%	-3%	28µM*	-10
Cc1ccc(/C=C/C(=O)OC(C)C(=O)Nc2ccc(Cl)cn2)o1 (stereo unspecified)	17%	0%	1%	14µM*	0
